The campaign covered roughly 53,000 sequences. About 3,700 (7%) were called active. The entries come from a sample that favours actives as a whole. A number with no mark means an inactive call.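 The calls were made as follows: active = gene knockdowns whose robust z-score for IL-1 alpha signal is at least 2 or at most -2, so actives lie on both sides; inactive = the rest.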
experiment: Components of the Cytosolic LPS Sensing Pathway: Gene Identification via Genome-wide siRNA Screen; settings: RAW264.7 macrophages, IL-1a HTRF, actives lie on both sides, screened at 100 nM (by protocol), cells primed 5 h with Pam3CSK4 first;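 also: robust z of the log signal after scaling to non-targeting control siRNA wells of the plate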
In short: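 Three distinct siRNAs per gene were tested singly at 100 nM in RAW264.7 macrophages. Following Pam3CSK4 priming and 24 hour LipidA transfection, IL-1a secretion was read by HTRF.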

| Sequence | z-score |
| --- | --- |
| GGAGGUGUUAGAUUUUGACTT against Asrgl1 | -0.295 |
| GGACCAUGGAUAUUUAAAGTT against Mafk | -0.297 |
| GCUGCACGAUGCAUGGUUUTT against Asic3 | 1.43 |
| GCGGAGAAUAACAUAUCUCTT against Fut8 | -0.521 |
| GGCUCAAAACCACACCACUTT against Olfr477 | -2.75 (active) |
| GGCUGAGCUGAUCUUCUUATT against Wnt8a | -0.037 |
| GGUGUCAGCGAAAAGCAGUTT against Ring1 | -2.2 (active) |
| GCAUUAUACCUGUCAAGUUTT against Klk1b1 | 0.608 |
| GCCUGAGUUAUGUUUAAAGTT against Pgam5 | 0.00362 |
| GGUCUUUAGCAGAGAAAAUTT against Zfp420 | -0.201 |
| GGAGAUGGCCGACUUCUAUTT against Coa8 | 0.934 |
| GGCUCCAAGGGAUUUGGUUTT against Rbfox1 | 2.77 (active) |
| GGUCAUGCAAGACAAGAUCTT against Lrrc8c | 0.487 |
| GCUACUUCGGGAAUUUUACTT against Ttc21a | -1.16 |
| GGCAGAGAUUGAGAGCAAGTT against Palm | 2.28 (active) |
| CGAUGAGCUAAGAGAGUCCTT against Cand2 | 3.09 (active) |
| CCCUUCUCUGAUUGUCUGATT against Lce3b | -0.452 |
| GGUCGACAGUUAAAAUGAUTT against Bpifc | -0.431 |
| GGACCUAAAGUUUCUCUCATT against Ccnc | -0.2 |
| GGUGUCCUCUUUGUUCAUGTT against Sgce | 2.94 (active) |
| GCUCAAUAGCUCAAAGUUUTT against Chsy3 | -0.197 |
| GGGCCUGCUCUCUUUUCUGTT against Mfsd14b | 1.18 |

| Sequence | z-score |
| --- | --- |
| GCACUAUGACUACAAGAGUTT against Olfr1457 | -0.965 |
| GGAUGUAUAGGUUCAGCUGTT against Dph2 | 0.41 |
| GGCCAAGCAUGUUUUGUCATT against Cep72 | -0.639 |
| GCUAUUAAGUUUACCCUAGTT against A730089K16Rik | -1.31 |
| GGUGACAAAGGUGUUAGAATT against Itpkc | -0.252 |
| GGGAUUCGGUGAAGAUUUGTT against Nfe2l1 | -0.736 |
| GCUUGUUCAGGAAAUGAAATT against Tmcc3 | -1.15 |
| GGAACACUACCGUUUUGGGTT against Ehd2 | 2.55 (active) |
| GGAAAAUCUUGACUUCAUCTT against Cbwd1 | -0.316 |
| GGAACGUAUACCUAUACCCTT against Huwe1 | -0.263 |
| GGUCGACAGAUCAAGCCUUTT against Psmb3 | -2.18 (active) |
| CCAGAAACUAGCCUACUACTT against Vgll2 | 0.395 |
| GGAAGACAUAUUAACUACUTT against Gpr37 | 0.544 |
| CCUACGACCUGAAGAUAGCTT against Dscc1 | -0.124 |
| GCAGUCUCACCUGAACAGATT against Eppin | 0.43 |
| GCUGACUCUUAGAUAAAUATT against Seh1l | -0.81 |
| GGCAAUGAGUCUGACCUCUTT against Capg | -1.39 |
| CCAGACAUGAUACUCCGGCTT against Tssk3 | 2.57 (active) |
| GGAGAGAAUCAGAGAGAACTT against Akr1c18 | 0.276 |
| GGCUCCUCUCCAAGAAUAUTT against Prr14l | 2.03 (active) |
| GGUCCAAAGAAAGACCCAUTT against Cypt4 | -0.131 |
| CCACUUCCUUACGAUUGAUTT against Aadacl4fm1 | -2.09 (active) |

| Sequence | z-score |
| --- | --- |
| GGUGUUAGGAAGUCACAUUTT against Tas2r109 | -1.28 |
| GCACAACUUAUGACUGAAATT against Emc4 | 1.66 |
| GGUUAAUCUUAACAACAUCTT against Tmod1 | 0.266 |
| GGAAAAAAUCACAUUGACUTT against H2ac6 | -0.835 |
| UUCCAUUCAUAUGUCUUGATT against Tas2r109 | 0.00348 |
| GGAGAUUGUGAGAGCCAUGTT against Kcnab3 | -0.753 |
| GGCCCAUUACUUGUUGACUTT against Fanci | 0.378 |
| GCUGCUCAAUCGGAAAUACTT against Clk1 | -2.06 (active) |
| GGAGCCUAUCGCUUUACUCTT against Vps16 | 1.18 |
| GGACCUUUUUUGUUCAAAATT against Rasd1 | 0.157 |
| CCCUCGUCUGAAAUGGAAATT against Nploc4 | -2.02 (active) |
| GCAACACAAGUCAUGAAGUTT against Gabpb2 | 0.628 |
| GGCCUCAGACCUUCUAUGATT against Mtap | -0.149 |
| GCAUCACUUACAGAUAGACTT against Olfr305 | -1.21 |
| GCUUAUUCCCAGGAGACCATT against Dmrtc2 | -0.764 |
| GCCAAUAAAGUCGGUGAAATT against H2aj | -0.244 |
| GCAUGUACCCUCUUUGUAGTT against Gjb6 | -0.954 |
| GGAUGAAGAUGAAAAGGAATT against Ube3a | -0.519 |
| GUAAUUCACAGCCUCUCCGTT against Pitx3 | 1.03 |
| GGUAUUUCUUUGUGGUGCUTT against Ptch2 | 1.45 |
| CCCUCUACACUAUACCACATT against Olfr347 | -0.498 |
| CCAAAAGUGGAGAGCGACATT against Cnrip1 | -1.32 |

| Sequence | z-score |
| --- | --- |
| GGAAGCCACCUUAACAUUATT against Osgin1 | -0.814 |
| GGUAUUCAGUAUUUUGACUTT against Olfr196 | 1.56 |
| GCCUACUCCCAAGAGGAAATT against Gprc5a | 2.32 (active) |
| GGGUUUCAACCGUCACCUGTT against Pygl | -1.89 |
| GGCCCAGAAGGUUAUCAUCTT against Ptf1a | 0.606 |
| GGAGAAGUCAUGAAACAAATT against Prkn | 0.349 |
| GGUAUUGGGUUCCAUUAUATT against Mcmdc2 | -0.197 |
| GGCAAGUCUUUAAAAGUCCTT against Xrcc2 | -1.48 |
| GCAUCAUGGUCACAAAUGGTT against Ncr1 | -0.613 |
| GGGUAGGAAACAAACACAGTT against Cox11 | -0.234 |
| GGCUAUGGACCGAAAGAUUTT against Dgcr6 | -1.42 |
| CGAAAGCUAAACUAAAAGATT against Stimate | 0.539 |
| CCAGCAAUGUACCAGUUCATT against Micos13 | -2.02 (active) |
| GGAAGUAUUUGAUCAUGGATT against Smarca5 | -0.465 |
| GCUGUACAGUCAAUACCUGTT against Abhd17a | 1.2 |
| GGUGUCAACAUUGCAUACUTT against Gatad2b | 1.62 |
| GCCUUUGUACAAUGACUAUTT against Prpf38a | -0.127 |
| CCAGCCUCUUCUAAUACACTT against Preb | -0.413 |
| GCAACGAGUGUGUUUUCUGTT against Spink10 | 2.25 (active) |
| GUUUCCAUAUCCUUUAAGUTT against Lilr4b | 1.23 |
| GCAUAGCAGAGAUGAUUCUTT against Trip12 | 2.15 (active) |
| GCUCUAGGGUCGUAAUGUUTT against Ralb | -2.33 (active) |

| Sequence | z-score |
| --- | --- |
| GGGCAGACCUAAUAGCUUATT against Cycs | 0.707 |
| GGACCAACUACACACUACGTT against Grik5 | 0.334 |
| GGAGAUCCGGAAUUUUUAATT against Per2 | -0.0639 |
| GGAAAUCAAGCCCUACAUCTT against Col4a2 | 0.152 |
| GGACCUGUUUGAGCAGAGGTT against Eps8l2 | 0.539 |
| GGAAAGGAUAAAGUAUAUCTT against Aspm | -0.0167 |
| GCAUAGCAAUGAAAAUCUATT against Lrit2 | 1.06 |
| GCACUACACCUCCAGUUCGTT against Gne | 0.164 |
| GCUAGGUAUACAGCCAAAGTT against Spryd4 | -0.699 |
| CGAGCUUUCACUGCUACAGTT against Ppargc1b | -1.35 |
| GCCUGUUCUAGGUGACCUATT against Chd3 | 0.236 |
| GGAGAAAGGAUUAUAGAUGTT against Klk7 | 0.202 |
| GGAGUGGGAGAAGAUGGAATT against Mbd4 | 2.17 (active) |
| GGCCAAUCUCACCUGGACATT against Man2b1 | -0.421 |
| GGGAAAUUUCUCUACAUCUTT against Npas1 | 2.2 (active) |
| CACCGUAAUAAUCACACUATT against Zfp667 | -0.854 |
| GCACACCAGAUCUACUUCUTT against Cyp2b9 | 0.3 |
| GGUGAUUUGCUCAAUCCAATT against Phox2a | 0.611 |
| GGGAGAAAUGCCUUUAGUCTT against Erfe | 3.79 (active) |
| GCGAUUGAUGAAUUUCGACTT against Atp9b | 0.616 |

— PubChem BioAssay AID1508600 (Functional Genomics Laboratory (NCATS/FGL), 2020)
